Rv3671c inh – Rv3671c (M. tuberculosis) protease inhibition. actives 0.048% (n = 320,000). inhibition, % at 5.96 µM. P9WHR9; in the data active means inhibition above about 38%;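 further: extracellular domain of Rv3671c used as enzyme; 0% = enzyme with DMSO and 100% = no enzyme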
GDH-TPI inh – GDH-TPI coupled enzyme inhibition counter-screen; actives 1.2% (n = 360,000); GDH-TPI coupled enzyme counterscreen, NADH absorbance; inhibition, % at 4.8 µM; in the data active means inhibition above about 30%;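 further: 0% = DMSO wells and 100% = wells lacking the enzyme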
Mtb betalactam – beta-lactam sensitization of Mtb H37Rv; M. tuberculosis H37Rv growth with meropenem, percent inhibition; inhibition, % at 25 µM; actives 0.27% (n = 330,000); AID 434955; call rule not given here;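 further: growth measured after seven days incubation then overnight dye step; 0% = bacteria only wells and 100% = bacteria with antibiotic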
Mtb UGM inh – blocks M. tuberculosis UGM enzyme. inhibition, % at 10 µM. AID 504406. purified UGM, fluorescence polarization probe displacement. actives 0.06% (n = 320,000). P9WIQ1; in the data active means inhibition above about 10%, passing the limit was not always enough
SSB-PriA inh – inhibitors of Klebsiella pneumoniae PriA binding to SSB C-terminal tail | AlphaScreen SSBct-PriA binding, biotinylated peptide | actives 0.6% (n = 430,000) | AID 1272365 | inhibition, % at 33 µM; in the data active means inhibition mostly above about 37%, no sharp cut-off; inactive means mostly below about 20%;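 further: plate controls were negative control peptide for no effect and reference peptide for full effect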
FBA Mtb inh – inhibits M. tuberculosis FBA enzyme | P9WQA3 | purified M. tuberculosis FBA, fluorescence read-out | inhibition, % at 1 µM | actives 2.3% (n = 360,000) | AID 588726; in the data active means inhibition above about 27%;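 further: 0% = vehicle and 100% = reference inhibitor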
Target sequence (P9WQA3 whole entry, looked up): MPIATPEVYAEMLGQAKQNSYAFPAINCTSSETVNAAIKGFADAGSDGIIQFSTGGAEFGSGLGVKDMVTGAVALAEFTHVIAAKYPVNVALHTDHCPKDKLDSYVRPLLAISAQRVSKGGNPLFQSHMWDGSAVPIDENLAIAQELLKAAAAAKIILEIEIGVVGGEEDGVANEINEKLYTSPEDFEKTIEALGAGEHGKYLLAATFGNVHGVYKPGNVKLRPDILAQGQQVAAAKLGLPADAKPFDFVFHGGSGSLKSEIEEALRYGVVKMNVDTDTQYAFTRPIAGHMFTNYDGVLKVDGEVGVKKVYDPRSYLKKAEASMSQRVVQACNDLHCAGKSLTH
Active calls of the source: *; i = inactive; ? = inconclusive; · = not tested or not shown; + = active, no number; ! = not active in a repeat. The list is not random: actives were taken first. Their share in the collection is about 3.2%.

SMILES	Rv3671c inh	GDH-TPI inh	Mtb betalactam	Mtb UGM inh	SSB-PriA inh	FBA Mtb inh
CCS(=O)(=O)c1ccc(CC(=O)Nc2nnc(-c3ccco3)o2)cc1	·	·	·	·	54*	·
COc1cc(N2CCCC2)c(OC)cc1/C=C(/C#N)c1ccc(F)cc1	-5	-3	23	4	33	-6
C=CCn1cc(C(=O)c2cc(Br)ccc2O)cc(C#N)c1=O	-3	31*	2	-4	2	1
Cc1noc(C)c1CC(=O)NCc1sc2nc(-c3ccc(F)cc3)cn2c1C	·	·	·	·	-7	·
Cc1cccc(Nc2nc(N)nc(N)c2N=O)c1	·	31*	·	·	2	-1
Cc1cccn2c(=O)c3cc(S(=O)(=O)c4ccc(F)cc4)c(=N)n(Cc4ccco4)c3nc12	-10	0	-5	5	-2	116*
Cc1ccc(C(=O)NN=Cc2ccc3c(c2)OCO3)cn1	·	·	·	·	12	·
COC(=O)Cn1cc(/C=N/NC(=O)c2ccc(C#N)cc2F)c2ccccc21	0	38*	-4	-3	·	-1
CN(C)c1ccc(C=Cc2nccc3ccccc23)cc1	·	·	·	·	·	-3
CO[C@@](C)(CNC(=O)C(=O)Nc1ccccc1SC)c1ccccc1F	·	·	·	·	-12	·
CC(=O)C(N)=NNc1cccc(Cl)c1	·	·	·	·	30	·
O=c1c(=Cc2ccc(F)cc2)sc2n1CCCN=2	·	·	·	·	-18	·
O=C(NCC1CCCO1)C1CN(C(=O)c2cnccn2)C1 (centres undefined)	·	·	·	·	3	·
CN1CCN(Cc2c(O)ccc3c(-c4ccccc4)cc(=O)oc23)CC1	-2	11	?	-1	-13	3
COc1ccc(OCc2cc(C(=O)N3CCCC(CO)C3)no2)c2ccccc12 (centres undefined)	-14	4	-3	0	15	-2
COc1cccc(C(=O)Nc2cc(-c3cn4cccnc4n3)ccc2C)c1	-1	16	26	-3	-5	+
O=c1[nH]c2nnc(Nc3ccccc3)n2c2[nH]ncc12	·	·	·	·	-14	·
COc1ccccc1C(=O)NCC(=O)N=Nc1c(O)n(C(C)C)c2ccccc12	-5	31*	2	3	-6	1
O=C(c1cnc2ccccc2n1)N(Cc1ccsc1)C1CC1	·	·	·	·	-20	·
Cc1cccc(Nc2nc(N)c(C#N)c(CC#N)c2C#N)c1	3	64*	?	-2	-11	0
CC(=O)c1ccc(OCC(=O)Nc2cc(N3CCCC3)ncn2)cc1	·	·	·	·	-16	·
COc1cccc(Oc2c(C)oc3c(CN4CCCC4)c(O)ccc3c2=O)c1	-3	23	-5	0	-8	173*
CCSc1nnc(NC(=O)c2ccc(C)o2)s1	9	32*	9	2	-5	0
O=C(O)c1ccc(-c2ccc(-c3ccccc3)cc2)s1	-7	27	2	0	·	118*
COc1ccc(CCNC(=O)c2c(N)n(CCN3CCOCC3)c3nc4ccccc4nc23)cc1	3	-1	100	1	-49	21
SMILES	Rv3671c inh	GDH-TPI inh	Mtb betalactam	Mtb UGM inh	SSB-PriA inh	FBA Mtb inh
C=CCOc1c2ccc(C(=O)NCCc3ccc(C)cc3)cc2nn1C	6	9	7	1	5	15
COCC(=O)Nc1nnc(-c2cccs2)s1	-2	25	-9	0	-30	23
Oc1ccc(C=NNc2ccnc3cc(Cl)ccc23)cc1O	·	·	·	·	47*	·
COC(=O)c1ccc(NC(=O)COc2cccc3c2OC(C)(C)C3)cc1	-2	7	0	-1	46*!	3
O=C(NCc1ccco1)C(=O)NCC1OCCN1S(=O)(=O)c1cccs1 (centres undefined)	·	·	·	·	-6	·
CC(C)Nc1ccc(Nc2ccnc3cc4ccccc4cc23)cc1	13	-1	94	1	97*	-2
Cc1ccc(N2CCCn3c2cc(C)c(C#N)c3=O)cc1C	0	39*	-4	-1	-1	5
Clc1ccc2nc3c(nc2c1)-c1cccc2cccc-3c12	·	·	·	·	-26	·
Cc1c(NC(=S)N/N=C/c2ccc([N+](=O)[O-])cc2O)c(=O)n(-c2ccccc2)n1C	23	48*	4	1	·	-12
Cc1ccsc1C(=O)OCC(=O)c1cc(C)n(C)c1C	-6	2	-1	3	-6	114*
Cc1ccc(N2CN=c3sc(=Cc4ccccn4)c(=O)n3C2)cc1	·	·	·	·	-13	·
Cc1ccc(S(=O)(=O)c2cc3c(=O)n4ccccc4nc3n(C3CCCC3)c2=N)cc1	-3	11	10	0	0	5

High-throughput results: PubChem BioAssay, several laboratories
